# “And” between values parts separate entries of the source, which are not always exact repeats. Equal values may be shown once. Screen size: about 77,000 compounds; about 4,600 (6%) were called active. Roughly 1% stayed inconclusive and do not appear here. This is one part of a sample in which actives are shown more often than they occur.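 Rule for the calls: active = mean inhibition above about 93%, with at least 55% of replicates each passing it (limit read from the data, passing the limit was not always enough); inconclusive = only one of those two conditions holds; inactive = neither condition holds.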
# Assay: T. cruzi intracellular proliferation inhibitors, primary screen, cell-based, beta-gal Tulahuen parasites, NIH3T3 host, luminescence (AID 624255)
# Conditions: T. cruzi beta-gal in NIH3T3, GalScreen luminescence, 90 h; at 8.34 µM; stronger effect = higher value
row,SMILES,inhibition
1,COC(=O)[C@H]1[C@H](CO)[C@H]2Cn3c(ccc(C4=CCCC4)c3=O)[C@@H]1N2C(=O)CC1CC1,11.8% (inactive)
2,O=C(Cc1ccccc1)N1CCCCN2[C@H](CO)[C@H](c3ccc(C#Cc4ccccc4)cc3)[C@H]2C1,94.6% (inactive)
3,COc1cccc(-c2ccc([C@H]3[C@H]4CN(C(=O)Cc5ccncc5)CCCCN4[C@H]3CO)cc2)c1,80.9% (inactive)
4,COC(=O)[C@H]1[C@H](CO)[C@H]2Cn3c(ccc(-c4cccc(F)c4)c3=O)[C@@H]1N2Cc1ccccc1,8.82% (inactive)
5,O=C(Cc1ccccc1)N1CCCCN2[C@H](C1)[C@H](c1ccc(C#CC3(O)CCCC3)cc1)[C@@H]2CO,84.7% (inactive)
6,O=C(Cc1ccncc1)N1CCCCN2[C@H](CO)[C@@H](c3ccc(C#CC4(O)CCCC4)cc3)[C@H]2C1,63% (inactive)
7,COc1ccc(C#Cc2ccc([C@H]3[C@H](CO)N4CCCCN(C(=O)Cc5ccccc5)C[C@@H]34)cc2)cc1,109% (active)
8,C[C@H]1CN([C@@H](C)CO)C(=O)CCCn2nncc2CO[C@H]1CN(C)C(=O)Oc1ccccc1,32% (inactive) and -17.3% (inactive)
9,N#Cc1cccc(-c2ccc([C@H]3[C@@H](CO)N4CCCCN(C(=O)Cc5cccnc5)C[C@@H]34)cc2)c1,61.2% (inactive)
10,COC(=O)[C@@H]1[C@@H](CO)[C@@H]2Cn3c(ccc(C4=CCCCC4)c3=O)[C@H]1N2CC1CC1,48.5% (inactive)
11,O=C(Cc1ccncc1)N1CCCCN2[C@@H](CO)[C@H](c3ccc(-c4ccncc4)cc3)[C@@H]2C1,60.5% (inactive)
12,O=C(O)[C@H]1[C@H](CO)[C@H]2Cn3c(cccc3=O)[C@@H]1N2C(=O)c1ccccc1,42.5% (inactive)
13,O=C(Cc1ccccn1)N1CCCCN2[C@@H](CO)[C@@H](c3ccc(C#Cc4ccccc4)cc3)[C@@H]2C1,110% (active)
14,O=C(Cc1ccncc1)N1CCCCN2[C@@H](CO)[C@H](c3ccc(C#CC4(O)CCCC4)cc3)[C@@H]2C1,93.8% (inactive)
15,O=C(Cc1cccnc1)N1CCCCN2[C@@H](CO)[C@H](c3ccc(C#CC4CCCC4)cc3)[C@@H]2C1,110% (active)
16,OC[C@@H]1[C@H]2c3ccccc3NC[C@H]2N1Cc1cccnc1,77.8% (inactive)
17,O=C(O)[C@H]1[C@H](CO)[C@H]2Cn3c(ccc(-c4ccccc4F)c3=O)[C@@H]1N2C(=O)c1cccnc1,30% (inactive)
18,COc1ccc(-c2ccc([C@H]3[C@H](CO)N4CCCCN(C(=O)Cc5ccncc5)C[C@@H]34)cc2)cc1,102% (active)
19,O=C(Cc1ccccn1)N1CCCCN2[C@H](C1)[C@H](c1ccc(-c3ccccc3F)cc1)[C@@H]2CO,16.7% (inactive)
20,C/C=C/c1ccc([C@H]2[C@H](CO)N3CCCCN(C(=O)Cc4ccncc4)C[C@@H]23)cc1,126% (active)
21,COC(=O)[C@@H]1[C@@H](CO)[C@@H]2Cn3c(ccc(-c4ccc(F)cc4)c3=O)[C@H]1N2C(C)=O,-2.43% (inactive)
22,COC(=O)C[C@@H]1CC[C@@H]2NC[C@@H](O)COC[C@H]2O1,54.8% (inactive)
23,C[C@H]1CN([C@@H](C)CO)C(=O)CCCn2nncc2CO[C@H]1CN(C)C(=O)Oc1cccc2ccccc12,-20.3% (inactive) and -6.68% (inactive)
24,COc1cccc(-c2ccc3n(c2=O)C[C@@H]2[C@@H](CO)[C@H](C(=O)O)[C@H]3N2C(=O)c2cnccn2)c1,39.3% (inactive)
25,COC(=O)[C@H]1[C@H](CO)[C@H]2Cn3c(ccc(-c4ccccc4F)c3=O)[C@@H]1N2C(=O)C1CCC1,44.2% (inactive)
